Structures are written as SMILES. Several values for one entry are separate records, joined by “and”; a condition that tells them apart may be missing. Equal values may be shown once. Inconclusive results are not listed. More than one record can exist for a structure, and the calls need not agree. Activity calls are given as the source filed them. Calls come from the whole dose curve; as a rule, active = well fitted inhibition curve with a large enough effect; inconclusive = small, poorly fitted or top-dose-only effect; inactive = flat fitted curve, though single readings scatter.

In PubChem BioAssay (NCATS) one finds Potency data, which are given here for 26 molecules.

The target of experiment [1] is Glutathione peroxidase 1 (Homo sapiens) (UniProt P07203). In words: Primary qHTS Assay for Inhibitors of Recombinant Selenoprotein Glutathione Peroxidase 1 (GPX1) (AID 1845191). Note: nearly all actives have a fitted effect of over 65% in size. The gist of the method:
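GR-coupled readout: NADPH consumption tracked by fluorescence, ex 340/em 450 nm, at t=0 and after 15 min at RT. Final mix 10 nM GPX1, 1 mM GSH, 0.5 mM CHP, 0.5 mM NADPH, 100 nM GR, 0.01% BSA, following 30 min enzyme–compound preincubation.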
(In general: Quantitative high-throughput screening tests each substance at several concentrations.)

Experiment [2] deals with Phospholipid hydroperoxide glutathione peroxidase GPX4 (Homo sapiens) (UniProt P36969). In words: Primary qHTS Assay for Inhibitors of Recombinant Selenoprotein Glutathione Peroxidase 4 (GPX4) (AID 1845192). Note: nearly all actives have a fitted effect of over 65% in size. Note: potency is the fitted concentration of half-maximal effect. In short, it runs like this:
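Steps: GPX4 plus compound, 30 min RT; add GR/GSH/NADPH master mix; start with cumene hydroperoxide; read 340/450 nm fluorescence at 0 and 15 min. Finals were 200 nM GPX4, 1 mM GSH, 0.5 mM CHP, 0.5 mM NADPH, 100 nM GR.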

Experiment [3] addresses Luciferin 4-monooxygenase (Photinus pyralis) (UniProt P08659). In words: Primary firefly luciferase (FLuc) qHTS assay for identification of artifact compounds. (AID 1845220). Note: nearly all actives have a fitted effect of over 60% in size. Note: potency is the fitted concentration of half-maximal effect. In short, it runs like this: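 D-luciferin and ATP (10 uM each, final) in Tris acetate buffer pH 7.6 were incubated with compounds for 15 min at room temperature. The reaction was started with 10 nM Photinus pyralis luciferase and luminescence read after 5 min. Percent inhibition was fitted to a 4-parameter Hill equation.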

The subject of experiment [4] is Nanoluciferase (engineered Oplophorus gracilirostris luciferase). In words: Primary Nanoluciferase (NLuc) qHTS assay for identification of artifact compounds. (AID 1845222). Note: series mostly up to about 54 µM. The gist of the method:
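Diluted conditioned medium from NLuc-expressing S16 cells treated with compounds for 15 min at room temperature, then Nano-Glo substrate added; luminescence read after 5 min. Percent inhibition versus no-enzyme and DMSO controls fitted to 4-parameter Hill equation.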

Phospholipid hydroperoxide glutathione peroxidase GPX4 (Homo sapiens), sequence (P36969 whole entry, looked up): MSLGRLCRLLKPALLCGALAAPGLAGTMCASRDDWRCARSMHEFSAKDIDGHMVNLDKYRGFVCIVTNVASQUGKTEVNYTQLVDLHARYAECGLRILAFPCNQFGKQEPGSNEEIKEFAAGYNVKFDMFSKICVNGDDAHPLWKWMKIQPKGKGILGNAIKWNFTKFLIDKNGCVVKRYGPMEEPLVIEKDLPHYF
Glutathione peroxidase 1 (Homo sapiens), sequence (P07203 whole entry, looked up): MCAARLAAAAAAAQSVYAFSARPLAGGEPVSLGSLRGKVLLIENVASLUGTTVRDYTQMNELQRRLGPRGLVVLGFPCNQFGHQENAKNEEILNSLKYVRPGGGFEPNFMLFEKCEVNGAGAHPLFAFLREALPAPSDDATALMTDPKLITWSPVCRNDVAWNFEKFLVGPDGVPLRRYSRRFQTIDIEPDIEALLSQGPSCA

Take `COc1cc2c(c(OC)c1CC=C(C)C)C[C@H](c1ccc(O)c(CC=C(C)C)c1O)CO2`: the Potency result in experiment [1], in experiment [2], in experiment [3] and in experiment [4] was “inactive” each time.
For the molecule `CCCc1cc(C)[nH]c(=O)c1CNC(=O)c1cc(-c2ccc(N3CCN(C(C)C)CC3)nc2)cc2c1cnn2C(C)C`, the Potency entry in experiment [1], in experiment [2], in experiment [3] and in experiment [4] was “inactive” throughout.
On to `Cc1cc(C(=O)Cn2cc(C#N)ccc2=O)c(C)n1Cc1ccccc1`, for which the Potency entry in experiment [1], in experiment [2], in experiment [3] and in experiment [4] was “inactive” in each case.
For `CCN(CC)CCCCCCNc1cc(OC)cc2c(C)ccnc12`, the Potency entry in experiment [1], in experiment [2], in experiment [3] and in experiment [4] was “inactive” throughout.
As for `C/C=C(\C)[C@@H]1C(C)=C[C@@H]2[C@H]([C@@H]1/C=C/C=C/C(=O)O)[C@@H](C)CC[C@@H]2O`, the Potency result in experiment [1], in experiment [2], in experiment [3] and in experiment [4] was “inactive” each time.
As for `CN1CC[C@@H](c2c(O)cc(O)c3c(=O)cc(-c4ccc(C(F)(F)F)cc4Cl)oc23)[C@@H]1CO`, the Potency result in experiment [1], in experiment [2], in experiment [3] and in experiment [4] was “inactive” throughout.
Regarding `C=C(C)[C@@H]1CC=C(COC(=O)NC(=O)c2ncn3c(=O)n(C)nnc23)CC1`, the Potency entry in experiment [1], in experiment [2], in experiment [3] and in experiment [4] was “inactive” in each case.
For the molecule `COc1ccc(CCO[C@@H]2O[C@H](CO[C@H]3OC[C@](O)(CO)[C@H]3O)[C@@H](OC(=O)/C=C/c3ccc(O)c(O)c3)[C@H](O[C@@H]3O[C@@H](C)[C@H](O)[C@@H](O)[C@H]3O)[C@H]2O)cc1OC`, the Potency result in experiment [1], in experiment [2], in experiment [3] and in experiment [4] was “inactive” each time.
For the molecule `COc1cc(-c2cn(C3CCc4c(F)cccc4N(CC(F)(F)F)C3=O)nn2)ccc1-n1cnc(C)c1` (centres undefined), the Potency result in experiment [1], in experiment [2], in experiment [3] and in experiment [4] was “inactive” each time.
Regarding `COc1ccc(C2Oc3c(OC)cc(CCCO)cc3C2COC2OC(CO)C(O)C(O)C2O)cc1OC` (centres undefined), the Potency result in experiment [1], in experiment [2], in experiment [3] and in experiment [4] was “inactive” in each case.
In the case of `CC1(CO)CC(O)[C@]2(C(=O)O)CCC34CC3(C=CC3[C@]5(C)C(CC[C@]34C)C(C)(CO)[C@@H](O)[C@H](O)[C@@H]5O)C2C1` (some centres undefined), the Potency result in experiment [1], in experiment [2], in experiment [3] and in experiment [4] was “inactive” in each case.
Regarding `CC(C)CC(=O)c1c(O)cc2c(c1O)C(CC(C)C)C1=C(O2)C(C)(C)C(=O)C(C)(C)C1=O` (centres undefined), the Potency entry in experiment [1], in experiment [2], in experiment [3] and in experiment [4] was “inactive” in each case.
`O=C(NC1CCN(CCCCC2(C(=O)NCC(F)(F)F)c3ccccc3-c3ccccc32)CC1)c1ccccc1-c1ccc(C(F)(F)F)cc1`: the Potency entry in experiment [1], in experiment [2], in experiment [3] and in experiment [4] was “inactive” in each case.
Turning to `OC1CCC(Nc2nc(-c3ccccc3)nc3[nH]ccc23)CC1` (centres undefined), the Potency entry in experiment [1], in experiment [2], in experiment [3] and in experiment [4] was “inactive” each time.
For the molecule `C/C(=C\Cc1c(O)c(Cl)c(C)c(C=O)c1O)CC/C=C(\C)[C@H]1CC(=O)C(C)(C)O1`, the Potency result in experiment [1], in experiment [2], in experiment [3] and in experiment [4] was “inactive” each time.
With `C=C1C(=O)OC2/C=C(\C)CC3C=C(CC/C=C(\C)CCC12)C(=O)O3` (centres undefined), the Potency entry in experiment [1], in experiment [2], in experiment [3] and in experiment [4] was “inactive” in each case.
For `Cc1cc(-c2cc(OC(=O)c3ccccc3)ccc2Cl)cc2nnc(Nc3ccc(OCCN4CCCC4)cc3)nc12`, the Potency result in experiment [1], in experiment [2], in experiment [3] and in experiment [4] was “inactive” in each case.
Turning to `Cc1c(NC(=O)c2cc3c(s2)CCCC3)cccc1-c1cn(C)c(=O)c(Nc2ccc(C3C(=O)N(C)CCN3C)cc2)n1` (centres undefined), the Potency entry in experiment [1], in experiment [2] and in experiment [4] was “inactive” in each case. Also, the Potency in experiment [3] was 4.78 µM (active).
Consider `CC[C@H](C)/C=C(C)/C=C/C1=CC2=C(Cl)C(=O)[C@](C)(O)[C@H](OC(C)=O)[C@H]2CO1`, for which the Potency result in experiment [1], in experiment [2], in experiment [3] and in experiment [4] was “inactive” each time.
For the molecule `CCc1c(Cl)c(O)c(Cl)c(O)c1C(=O)O[C@H]1[C@H](O)[C@H](OC)[C@H](OC/C2=C\C=C\C[C@H](O)/C(C)=C\[C@H](CC)[C@@H](O[C@@H]3OC(C)(C)[C@@H](OC(=O)C(C)C)[C@H](O)[C@@H]3O)/C(C)=C/C(C)=C/C[C@@H]([C@@H](C)O)OC2=O)O[C@@H]1C`, the Potency result in experiment [1], in experiment [3] and in experiment [4] was “inactive” in each case. In experiment [2], the Potency result was “inactive and 5.01 µM (active)”.
`CC(C)OC(=O)N1CCC(Oc2ncnc3c2cnn3-c2ccc(S(C)(=O)=O)cc2F)CC1`: the Potency result in experiment [1], in experiment [2], in experiment [3] and in experiment [4] was “inactive” in each case.
For the molecule `CN1CCc2cc3c(cc2C(=O)Cc2cc4c(cc2C1)OCO4)OCO3`, the Potency result in experiment [1], in experiment [2], in experiment [3] and in experiment [4] was “inactive” each time.
For the molecule `Cc1cc(F)ccc1[C@H]1C[C@@H](N2CCN3C(=O)CC[C@H]3C2)CCN1C(=O)N(C)[C@H](C)c1cc(C(F)(F)F)cc(C(F)(F)F)c1`, the Potency entry in experiment [1], in experiment [2], in experiment [3] and in experiment [4] was “inactive” throughout.
For `COc1ccc(Oc2c(Cl)cnn(-c3cc(C)cc(C)c3)c2=O)cc1`, the Potency entry in experiment [1], in experiment [2], in experiment [3] and in experiment [4] was “inactive” in each case.
Regarding `CC1(C)SCCN(S(=O)(=O)c2ccc(Oc3ccncc3)cc2)[C@H]1C(=O)NO`, the Potency result in experiment [1], in experiment [2], in experiment [3] and in experiment [4] was “inactive” throughout.
For `CCC/C=C/C=C/C1CC(O)C2(O)C(=O)OCC12` (centres undefined), the Potency entry in experiment [1], in experiment [2], in experiment [3] and in experiment [4] was “inactive” throughout.
